In the library only some 2.9% were active in any assay of this set; here they are far more common.
MEKK2wt PB1 HTS = raises or lowers MEK5 binding to wildtype human MEKK2 PB1 domain; bead flow cytometry, Alexa488-MEK5 binding to MEKK2 WT; actives lie on both sides; binding response (% of control), % at 10 µM; hit rate 1.1% among 290,000; AID 1531; in the data active = binding response below about 67% or above about 130%
MEKK2mut PB1 HTS = signal of MEK5 binding to mutant human MEKK2 PB1 domain | hit rate 0.35% among 290,000 | bead flow cytometry, Alexa488-MEK5 binding to MEKK2 mutant | percent response, % at 10 µM | AID 1530; in the data active = percent response above about 24%, passing the limit was not always enough
dFosB activator = enhances mouse delta FosB homodimer DNA binding. purified delta FosB, TAMRA-CDK5 oligo fluorescence polarization; percent of positive-control signal above neutral wells. activation, % at 25 µM. hit rate 0.99% among 340,000. AID 493131;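 active = mean activation above about 17%, with every replicate also reaching it, limit read from the data, passing the limit was not always enough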
MEKK3 PB1 HTS = modulators (inhibitors or enhancers) of MEK5 binding to human MEKK3 PB1 domain. AID 1529. hit rate 1.4% among 290,000. binding response (% of control), % at 10 µM. bead-based flow cytometry, Alexa488-MEK5 binding to MEKK3; actives lie on both sides; 0 = blocked by unlabeled MEK5, 100 = vehicle;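 active = binding response more than 3 SD above or below the average of its plate-row segment, actives on both sides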;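 also: Alexa488 bead fluorescence after subtracting the streptavidin-only scavenger bead signal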
Target sequence (Q99759 whole entry, looked up, the tested form may be a part): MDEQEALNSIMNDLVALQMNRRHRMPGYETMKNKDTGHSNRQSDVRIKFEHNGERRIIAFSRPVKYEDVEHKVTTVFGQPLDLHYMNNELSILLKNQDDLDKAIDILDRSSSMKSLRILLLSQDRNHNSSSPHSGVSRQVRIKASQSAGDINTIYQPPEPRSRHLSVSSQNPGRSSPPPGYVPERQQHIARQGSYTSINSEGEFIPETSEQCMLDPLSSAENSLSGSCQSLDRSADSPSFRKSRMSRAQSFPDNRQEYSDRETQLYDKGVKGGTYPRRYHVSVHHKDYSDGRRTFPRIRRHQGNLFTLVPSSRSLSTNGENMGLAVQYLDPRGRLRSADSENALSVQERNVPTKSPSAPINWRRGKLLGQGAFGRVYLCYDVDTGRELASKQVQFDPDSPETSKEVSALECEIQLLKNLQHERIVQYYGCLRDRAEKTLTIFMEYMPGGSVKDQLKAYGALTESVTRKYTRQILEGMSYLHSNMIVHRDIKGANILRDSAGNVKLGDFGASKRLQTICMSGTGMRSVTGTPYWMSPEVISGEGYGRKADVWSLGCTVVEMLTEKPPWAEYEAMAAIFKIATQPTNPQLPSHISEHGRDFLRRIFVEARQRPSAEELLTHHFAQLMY
FID counter = displaces DNA intercalator in HCV helicase counter-screen; DNA fluorescent intercalator displacement, fluorescence; AID 1845; inhibition, % at 7.9 µM; hit rate 0.17% among 290,000; in the data active = inhibition above about 37%;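 also: 0% = vehicle and 100% = reference compound; higher means more ethidium bromide displaced from hairpin DNA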
MEKK2wt confirm = raises or lowers MEK5 binding to wildtype human MEKK2, retest; shares compounds with MEKK3 PB1 HTS; bead flow cytometry, Alexa488-MEK5 binding to MEKK2 WT; actives lie on both sides; binding response (% of control), % at 10 µM; hit rate 2.4% among 5,900; AID 1892; in the data active = binding response below about 16% or above about 210%; inactive = in between
MEKK2mut confirm = signal of MEK5 binding to mutant human MEKK2, retest; shares compounds with MEKK3 PB1 HTS; bead flow cytometry, Alexa488-MEK5 binding to MEKK2 mutant; percent response, % at 10 µM; hit rate 2% among 5,900; AID 1893; in the data active = percent response mostly above about 71%, no sharp cut-off; inactive = mostly below about 38%;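 also: higher means compound restores mutant binding toward wildtype level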
MEKK3-MEK5 inh = confirmation of inhibitors of MEK5 binding to human MEKK3 | shares compounds with MEKK3 PB1 HTS | hit rate 1.8% among 5,900 | binding response (% of control), % at 10 µM | bead flow cytometry, Alexa488-MEK5 binding to MEKK3; hits give low values;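 active = binding response below 72% of control, or above a set upper limit, though filed actives all read lower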;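 also: 100% = DMSO only wells and 0% = binding blocked by excess unlabeled MEK5; lower values mean stronger disruption of MEK5 binding to MEKK3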
Active calls of the source: *; [ ] = remark or other dose.

Screening O=[N+]([O-])c1cc(CN2CCCC2)ccc1Sc1ccc(Cl)cc1 returned MEKK2wt PB1 HTS 149.0*, MEKK2mut PB1 HTS 34.0, dFosB activator -2.0, MEKK3 PB1 HTS 109.0, FID counter 10.6, MEKK2wt confirm 122.0, MEKK2mut confirm 15.0 and MEKK3-MEK5 inh 105.0.
Nc1c(N(CCO)C(=O)/C=C/c2ccco2)c(=O)[nH]c(=O)n1Cc1ccccc1 was read as MEKK2wt PB1 HTS 61.0, MEKK2mut PB1 HTS -4.0, dFosB activator -1.3, MEKK3 PB1 HTS 50.0*[inhibitor], FID counter -14.6, MEKK2wt confirm 99.0, MEKK2mut confirm -8.0 and MEKK3-MEK5 inh 102.0.
Screening Cc1ccccc1S(=O)(=O)Cc1ccc(C(=O)NCc2ccccc2)o1 returned MEKK2wt PB1 HTS 103.0, MEKK2mut PB1 HTS 0.0, dFosB activator -5.1, MEKK3 PB1 HTS 100.0 and FID counter -29.8.
For C[C@@H](O)C1NC(=O)[C@H](CCCCN)NC(=O)c2cc([N+](=O)[O-])cc(F)c2NCCCC[C@@H](C(N)=O)NC1=O (some centres not stated) the results were MEKK2wt PB1 HTS 141.0*, MEKK2mut PB1 HTS 14.0, dFosB activator inconclusive, MEKK3 PB1 HTS 108.0, FID counter 9.6, MEKK2wt confirm 143.0, MEKK2mut confirm 22.0 and MEKK3-MEK5 inh 102.0.
COC(=O)c1sc(NC(=O)c2cccc([N+](=O)[O-])c2)c(C(N)=O)c1C was read as MEKK2wt PB1 HTS 99.0, MEKK2mut PB1 HTS -2.0, dFosB activator 5.8, MEKK3 PB1 HTS 97.0 and FID counter -7.1.
`CCOP(=O)(c1ccccc1)C(O)c1ccc(F)cc1` (configuration not stated) gave MEKK2wt PB1 HTS 107.0, MEKK2mut PB1 HTS 0.0, dFosB activator -0.2, MEKK3 PB1 HTS 144.0*, FID counter -5.7, MEKK2wt confirm 61.0, MEKK2mut confirm -16.0 and MEKK3-MEK5 inh 86.0.
`CCN1CCN(/C=N/c2nc(C)cs2)CC1` gave MEKK2wt PB1 HTS -2.0*[inhibitor], MEKK2mut PB1 HTS -18.0, dFosB activator 1.1, MEKK3 PB1 HTS 2.0*[inhibitor], FID counter 0.6, MEKK2wt confirm 106.0, MEKK2mut confirm 4.0 and MEKK3-MEK5 inh 99.0.
For COc1ccccc1CNC(=O)CCNS(=O)(=O)c1ccc2c(c1)CC(C)N2C(C)=O (configuration not stated) the results were MEKK2wt PB1 HTS 106.0, MEKK2mut PB1 HTS 5.0, dFosB activator -7.1, MEKK3 PB1 HTS 100.0 and FID counter -26.8.
For CC1CCN(S(=O)(=O)c2ccc(NC(=O)[C@@H]3CCCN3C(=O)c3cccs3)cc2)CC1 the results were dFosB activator 3.0.
For O=C(NNC(=O)c1cccnc1Cl)c1ccc(F)cc1 the results were MEKK2wt PB1 HTS 104.0, MEKK2mut PB1 HTS 2.0, dFosB activator -2.8, MEKK3 PB1 HTS 102.0 and FID counter -6.9.
COC(=O)CSc1nnc(-c2c[nH]c3ccccc23)o1 was read as MEKK2wt PB1 HTS 101.0, MEKK2mut PB1 HTS 5.0, dFosB activator 5.6, MEKK3 PB1 HTS 101.0 and FID counter -8.8.
`O=C(CSc1n[nH]c(=O)n1C1CC1)c1c[nH]c2ccccc12` gave dFosB activator 12.6.
COc1ccc(Cl)cc1NC(=O)NCC1CCN(C(=O)OC(C)(C)C)CC1 was read as MEKK2wt PB1 HTS 118.0, MEKK2mut PB1 HTS 28.0, dFosB activator -18.7, MEKK3 PB1 HTS 128.0*, FID counter -29.5, MEKK2wt confirm 100.0, MEKK2mut confirm -10.0 and MEKK3-MEK5 inh 98.0.
For COc1ccc(-n2c(=O)c3ccccc3n(CC(=O)Nc3cccc(OC)c3)c2=O)cc1 the results were MEKK2wt PB1 HTS 62.0, MEKK2mut PB1 HTS -16.0, dFosB activator 4.9, MEKK3 PB1 HTS 50.0*[inhibitor], FID counter -8.2, MEKK2wt confirm 103.0, MEKK2mut confirm 6.0 and MEKK3-MEK5 inh 106.0.
For Cc1cc(C)c([N+](=O)[O-])cc1-c1ccc(/C=N/c2c(-c3ccco3)nc3ccccn23)o1 the results were MEKK2wt PB1 HTS -3.0*[inhibitor], MEKK2mut PB1 HTS -2.0, dFosB activator -9.2, MEKK3 PB1 HTS 89.0, FID counter -1.6, MEKK2wt confirm 79.0, MEKK2mut confirm -5.0 and MEKK3-MEK5 inh 82.0.
`CCOCCCNC(=O)c1c[nH]c2c(CC)cccc2c1=O` gave MEKK2wt PB1 HTS 84.0, MEKK2mut PB1 HTS -13.0, dFosB activator -15.6, MEKK3 PB1 HTS 96.0 and FID counter -4.3.
Screening CC(C)(C)n1nnnc1C(c1cccs1)N(Cc1ccccc1)Cc1cccnc1 (configuration not stated) returned MEKK2wt PB1 HTS 105.0, MEKK2mut PB1 HTS 1.0, dFosB activator -8.0, MEKK3 PB1 HTS 105.0 and FID counter -4.0.
For Cc1ccc2[nH]c(=O)c(CN(CC3CCCO3)C(=S)Nc3ccccc3)cc2c1 (configuration not stated) the results were MEKK2wt PB1 HTS 89.0, MEKK2mut PB1 HTS -4.0, dFosB activator 3.3, MEKK3 PB1 HTS 87.0 and FID counter -3.3.
O=C1N=c2ccccc2=C1c1sc(Nc2ccc(O)cc2)nc1O was read as MEKK2wt PB1 HTS 79.0, MEKK2mut PB1 HTS -12.0, dFosB activator -2.6, MEKK3 PB1 HTS 87.0 and FID counter 7.0.
COc1cc(CC(=O)OCC(=O)Nc2cc([N+](=O)[O-])ccc2Cl)cc(OC)c1OC was read as MEKK2wt PB1 HTS 58.0*[inhibitor], MEKK2mut PB1 HTS 9.0, dFosB activator -7.7, MEKK3 PB1 HTS 97.0, FID counter -7.1, MEKK2wt confirm 90.0, MEKK2mut confirm -6.0 and MEKK3-MEK5 inh 97.0.
`N#CCc1nc2n(n1)Cc1ccccc1-2` gave MEKK2wt PB1 HTS 136.0*, dFosB activator -0.7, MEKK3 PB1 HTS 124.0*, FID counter 0.0, MEKK2wt confirm 101.0, MEKK2mut confirm 16.0 and MEKK3-MEK5 inh 103.0.
For CCCc1nnc(NC(=O)CCC(=O)N2CCN(C3c4ccccc4-c4ccccc43)CC2)s1 the results were MEKK2wt PB1 HTS 102.0, MEKK2mut PB1 HTS 0.0, dFosB activator -12.6, MEKK3 PB1 HTS 111.0 and FID counter -0.8.
Screening Cc1ccc(C(=O)NNC(=O)c2ccc(NS(=O)(=O)c3cccs3)cc2)o1 returned dFosB activator -7.8.
